Assay in all cases: PBM binding z-score (relative to random genomic background probes); higher = stronger binding; sequences stand for … in GC…GCGATTGACAGCGTAGAATGAAGG
Test [1] relates to RARb homodimer (NR concentration 270 nM). Summed up:
(§1)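 Regression normalization was applied to scanned fluorescence from custom Agilent 4×180K protein-binding microarrays. Before scanning, arrays were incubated 1 h with ligand-free nuclear receptor dimers, and binding was detected with antibodies against each partner (one per run). Binding z-scores use the random background probes as reference.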

The subject of test [2] is RARg:RXRa (NR concentration 270 nM, RXRa partner concentration 90 nM). The method, boiled down:
as §1

Test [3] relates to RARg homodimer (NR concentration 270 nM). The method, boiled down:
as §1

The test system of test [4] is RXRa DBDmut IVT, anti-RXR (DBD mutation: RXRa K156A/R161A, NR concentration 90 nM). The method, boiled down:
as §1

Test [5] deals with RXRa homodimer (NR concentration 180 nM). The method, boiled down: as §1
In test [6] the test system is THRa:RXRa (NR concentration 90 nM, RXRa partner concentration 90 nM). The method, boiled down: as §1
The test system of test [7] is THRa homodimer (NR concentration 90 nM). Summed up:
as §1

Test [8] has as its system VDR homodimer (NR concentration 270 nM). Summed up:
as §1

Take CGCCAAAGTTCAACTAAGGTAACGTAAAGCACGC: the PBM binding z-score is 4.29 in test [1]; 5.87 in test [2]; 6.48 in test [3]; 4.67 in test [4]; 4.49 in test [5]; 5.24 in test [6]. The results for the PBM binding z-score in test [7] and in test [8] were 2.11 and 3.81, respectively.
In the case of TCTTGTAGATCAACAGGTTAAGAAAGCTGGCCAA, the PBM binding z-score in test [1] is 0.358; in test [2], 0.2; in test [3], -0.172; in test [4], 0.696; in test [5], 0.726; in test [6], 0.203. In addition, the PBM binding z-score in test [7] and in test [8] was -0.285 each time.
For the sequence CGTCCAAGGTCAGCAGCTCAGTGAAAGCGACGTG, the PBM binding z-score in test [1] stood at 3.86; in test [2], 5.03; in test [3], 5.8; in test [4], 2.64; in test [5], 4.07; in test [6] it was 3.44. In addition, the PBM binding z-score in test [7] was determined as 1.99; in test [8] it was 0.868.
In the case of ATAACAAGGTGATCGTGAGGTCGTTGATACTAAC, the PBM binding z-score in test [1] was determined as 1.58; in test [2], 2.43; in test [3] it was 1.23; in test [4], 0.955; in test [5], 1.76; in test [6], 3.48. The PBM binding z-score in test [7] stood at 2.31; in test [8], 2.78.
On to ATCTCTAGGTAAAGATAGTTCCGTGAATGCAAAT, for which the PBM binding z-score is -0.314 in test [1]; -0.154 in test [2]; 0.427 in test [3]; -0.0164 in test [4]; 0.0158 in test [5]; 0.316 in test [6]. Also, the figures for the PBM binding z-score in test [7] and in test [8] were 0.233 and 0.309, respectively.
Take ATATGTAGGTTACATCCGGATCATTCAGGCTATG: the PBM binding z-score in test [1] is 0.614; in test [2], 1.02; in test [3], 1.25; in test [4], 0.718; in test [5], 1.24; in test [6], 1.3. Also, the PBM binding z-score in test [7] was determined as 0.394; in test [8] it was 0.331.
Regarding CTTACAGGGTCAGCTAGGCCAGAGTAGGGACGGC, the PBM binding z-score was 3.2 in test [1]; 4.47 in test [2]; 4.97 in test [3]; 1.83 in test [4]; 4.42 in test [5]; 2.97 in test [6]. Also, the figures for the PBM binding z-score in test [7] and in test [8] were 0.729 and 0.875, respectively.
For AGAGTGAGGTTATACGTAGATCAGGGAAGAAAGT, the PBM binding z-score in test [1] amounted to 1.53; in test [2], 1.82; in test [3], 1.28; in test [4], 1.38; in test [5], 2.03; in test [6], 2.21. In addition, the results for the PBM binding z-score in test [7] and in test [8] were 1.15 and 1.41, respectively.
For TCTCGGAGGACACGCAGGTCAGAGCTTTCCAGAG, the PBM binding z-score turned out to be 2.81 in test [1]; 2.47 in test [2]; 3.04 in test [3]; 0.783 in test [4]; 1.05 in test [5]; 2.63 in test [6]. For the same sequence, the results for the PBM binding z-score in test [7] and in test [8] were 1.06 and 1.2, respectively.
GATTGTAGATCAAGGTTAAGAAAGACTAAGCTAA: the PBM binding z-score was -0.213 in test [1]; 0.14 in test [2]; 0.339 in test [3]; -0.224 in test [4]; 0.781 in test [5]; 0.867 in test [6]. Also, the PBM binding z-score is -0.616 in test [7] and -0.0253 in test [8].
CATATAGGGTCAGCTAGGCCAGAGTAGGGACGGC: the PBM binding z-score was 3.33 in test [1]; 4.41 in test [2]; 4.49 in test [3]; 1.48 in test [4]; 4.2 in test [5]; 3.37 in test [6]. In addition, the PBM binding z-score turned out to be 1.12 in test [7] and 1.02 in test [8].
For CCTACTGGACCACGAAAGGTCATTGATTCAGTGA, the PBM binding z-score in test [1] worked out at 4.5; in test [2], 4.44; in test [3], 3.94; in test [4], 1.31; in test [5], 5.46; in test [6] it was 3.36. The figures for the PBM binding z-score in test [7] and in test [8] were 1.6 and 2.68, respectively.
As for ATATGTAGGTTCAGGGTCATTCAGGTTGGTTCGC, the PBM binding z-score was determined as 3.58 in test [1]; 4.1 in test [2]; 3.01 in test [3]; 3.37 in test [4]; 5.25 in test [5]; 3.92 in test [6]. Also, the values for the PBM binding z-score in test [7] and in test [8] were 3.36 and 6.06, respectively.
With ATCTCTAGTTAACCAAGTTCAGTGAATGCCGAAC, the PBM binding z-score in test [1] is 1.4; in test [2], 0.578; in test [3], 0.612; in test [4], 0.814; in test [5], 0.549; in test [6] it was 1.19. In addition, the figures for the PBM binding z-score in test [7] and in test [8] were 0.332 and 3.16, respectively.
In the case of CCAGACAGGGGAGAAGGTAACTCAGCCTCGATTA, the PBM binding z-score was -0.0846 in test [1]; -0.296 in test [2]; -0.226 in test [3]; 0.218 in test [4]; -0.357 in test [5]; -0.218 in test [6]. Besides, the PBM binding z-score in test [7] is -0.17; in test [8] it was -0.316.
Take ATCTCTAGGTAACGAAGTTCAGTGAATGCCGAAC: the PBM binding z-score amounted to 1.38 in test [1]; 0.591 in test [2]; 0.883 in test [3]; 0.137 in test [4]; 0.413 in test [5]; 0.946 in test [6]. Further, the PBM binding z-score came out at 0.14 in test [7] and 1.27 in test [8].
In the case of ATCTCTGGGTAACCAAGTTCAGTGAATGCCGAAC, the PBM binding z-score in test [1] is 1.28; in test [2], 0.665; in test [3] it was 0.596; in test [4], 0.665; in test [5] it was 0.412; in test [6], 1.46. For the same sequence, the PBM binding z-score turned out to be 0.335 in test [7] and 2.64 in test [8].

These data come from the supplement of paper PMC6555819.
